# PubChem BioAssay AID540308 (The Scripps Research Institute Molecular Screening Center, 2011)
# Hit rate of the full screen: of about 360,000 compounds, about 3,500 (0.97%) were called active. The sample holds actives, similar compounds and a random draw of the others, so the mix is not that of the screen.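 How the source made its calls: active means activation above a per-plate cutoff, the mean activation of sample wells on that plate plus 3 SD (cut at about 8% in these data); inactive means the rest.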
# Target: Melanocortin receptor 4 (Homo sapiens) (UniProt P32245)
# Sequence (P32245 whole entry, looked up): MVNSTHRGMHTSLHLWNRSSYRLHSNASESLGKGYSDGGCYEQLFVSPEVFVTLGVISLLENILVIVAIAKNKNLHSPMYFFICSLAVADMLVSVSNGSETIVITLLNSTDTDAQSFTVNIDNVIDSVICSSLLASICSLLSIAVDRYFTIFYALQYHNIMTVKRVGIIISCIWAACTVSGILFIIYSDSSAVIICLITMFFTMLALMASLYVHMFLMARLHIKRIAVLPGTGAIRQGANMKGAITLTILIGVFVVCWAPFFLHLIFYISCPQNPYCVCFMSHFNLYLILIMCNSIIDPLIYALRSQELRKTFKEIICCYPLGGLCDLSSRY
# Assay: MC4R agonists recruiting beta-arrestin, primary screen, cell-based, luminescence, agonist arm of biased-ligand search (AID 540308)
# Conditions: U2OS MC4R beta-arrestin complementation, at 8.9 µM, active compounds read high, percent of melanotan II response, DMSO zero
row,Structure (SMILES),activation
1,Cc1cc(=O)oc2c3c(cc(OCC(=O)NCC(O)c4ccccc4)c12)OC(C)(C)CC3 (stereo not given),2.2% (inactive)
2,S=C(NCCCc1cnc[nH]1)NCCCN(Cc1ccc(Cl)c(Cl)c1)c1ccc(Br)cn1,17.5% (active)
3,Cc1ccc(-n2cc3ccc([N+](=O)[O-])cc3n2)cc1,16.1% (active)
4,COc1cc(NC(=O)c2cccs2)ccc1NC(=O)c1ccccc1Cl,0.56% (inactive)
5,Clc1ccc2nc(-c3ccccc3)nc(C(Cl)Cl)c2c1,1.35% (inactive)
6,C=CCn1c(CNC(=O)c2ccco2)nnc1SCC(=O)c1ccc(OC)cc1,-1.26% (inactive)
7,CCc1nc2c(OCCC3CCCCC3)cccn2c1N(C)C(=O)c1ccco1,1.25% (inactive)
8,Cc1ccc2nc(-c3ccncc3)cc(C(=O)Nc3ccc(OC(F)F)cc3)c2c1,13.6% (active)
9,Cc1ccc(C)c(N2CCN(C(=O)CCCCCn3c(=S)[nH]c4ccc(N5CCOCC5)cc4c3=O)CC2)c1,-2.66% (inactive)
10,CN(Cc1ccccc1)C(=O)c1ccc(COc2ccccc2)cc1,-0.25% (inactive)
11,CCCN=C1N(C)C[C@@H]2[C@@H]3C(=O)N(Cc4ccccc4)C(=O)[C@@H]3[C@](C)(C(=O)OC)N12,-1.43% (inactive)
12,COc1ccc(NC(=O)C2(C)Cc3c(-c4cccc(NC(C)=O)c4)ccnc3O2)cc1OC (stereo not given),-2.08% (inactive)
13,COc1ccc2sc(-c3ccc(S(C)(=O)=O)cc3)c(C#Cc3cncn3C)c2c1,35.2% (active)
14,COc1ccc(C(=O)c2oc3ccc(Br)cc3c2NC(C)=O)cc1,11.7% (active)
15,CCCCOc1ccc(NC(=O)CSCC(=O)OCC)cc1,0.02% (inactive)
16,CC1(C(=O)Nc2cccc(Oc3ccccc3)c2)CCN1Cc1ccccc1Cl (stereo not given),-1.51% (inactive)
17,OC[C@@H]1CN(Cc2ccc(Cl)cc2)C[C@H](n2cnc3c(NCc4ccncc4)ncnc32)O1,0.2% (inactive)
18,O=C(c1cc(C2CCCCN2S(=O)(=O)c2ccccc2)on1)N1CCOCC1 (stereo not given),0.01% (inactive)
19,COc1ccc(CCNC(=O)C(Sc2ccccn2)c2ccccc2)cc1OC (stereo not given),-0.76% (inactive)
20,COc1ccc(/C=C/C(=O)OCC(=O)NC2CCCCCC2)cc1OC,0.56% (inactive)
21,Cc1ccc([C@H]2C[C@H](O)[C@@H](n3cc(COC(=O)c4ccccc4)nn3)CN2C(=O)C2CCCCC2)cc1,9.82% (active)
22,Cc1nc(C(F)(F)F)ccc1C(=O)N1CCC1(C)C(=O)NS(=O)(=O)c1ccc(F)cc1F (stereo not given),1.24% (inactive)
23,c1ccc(Cn2nnc3c(NCC4CC4)ncnc32)cc1,2.35% (inactive)
24,O=C(CC(=O)N/N=C\c1cccc(Cl)c1Cl)NCc1ccccc1,-2.24% (inactive)
25,CCc1nc2c(OCc3cccc(OC)c3)cccn2c1N(C)C(=O)C(C)C,1.4% (inactive)
